Among all 52,000 compounds or so, about 1,700 (3.3%) were called active. No stated cut-off is given here; in the data, active means survival mostly below about 52% (no sharp cut-off); inactive means mostly above about 56%. Shown is part of a subset that was picked to be rich in actives.
system: Wild type; test: S. aureus survival, RN4220 and DeltatarO strains – OD600, teichoic acid synthesis inhibitors, primary screen (AID 463173); details: S. aureus RN4220 wild type/DeltatarO growth, OD600, 18 h, hits give low values, screened at 18.75 µg/mL (by protocol)

Compound | survival
CCc1ccc(NC(=O)CN2C(=O)C3(SCC(=O)N3c3ccc(F)c(F)c3)c3ccccc32)cc1 (configuration not stated) | 125% (inactive)
CC(=O)c1cccc(NC(=O)c2ccc3c(c2)CCN3S(=O)(=O)c2ccccc2)c1 | 71% (inactive)
O=C(NCc1ccccc1)C1CCN(c2ncnc3c2nc2n3CCCCC2)CC1 | 82% (inactive)
CN(C)c1ccc(C(CNS(=O)(=O)c2ccc(F)cc2)N2CCc3ccccc32)cc1 (configuration not stated) | 0% (active)
Cc1ccccc1Nc1c(-c2ccsc2)nc2c(C)cccn12 | 0% (active)
Cc1ccc(C)c(N2CCN(S(=O)(=O)c3ccc(F)c(C(=O)Nc4ccc(Cl)cc4Cl)c3)CC2)c1 | 80% (inactive)
CC1CCN(S(=O)(=O)c2ccc3c(ccn3CCC(=O)NCc3ccccc3F)c2)CC1 | -6% (active)
Nc1cc(=O)[nH]c2n[nH]c(=S)n12 | 111% (inactive)
CC1CCN(CCCNC(=O)c2cc(Sc3ccc(F)cc3)nc3ccccc23)CC1 | 74% (inactive)
CCN(CC)c1ccc(CN(C(=O)c2cc(=O)c3ccccc3o2)C2CCS(=O)(=O)C2)cc1 (configuration not stated) | 76% (inactive)
O=C(Nc1ccccc1C(=O)OCc1cc(=O)n2c3c(sc2n1)CCCC3)c1cccc(Cl)c1 | 73% (inactive)
COc1ccc(-c2noc(CCC(=O)Nc3ccc(C(F)(F)F)cc3)n2)cc1 | 84% (inactive)
CCOC(=O)c1cnc2c(ccc3ccccc32)c1Nc1ccc(OC)c(OC)c1 | 5% (active)
COc1cccc(NC(=O)c2cnc(SCC(=O)N3CCCc4ccccc43)n(C)c2=O)c1 | 54% (inactive)
CCOc1ccccc1-c1noc(CSc2nnc(-c3ccccc3)n2-c2ccc(F)cc2)n1 | 117% (inactive)
CCCCC(=O)OCc1cc(=O)n2nc(C3CC3)sc2n1 | 135% (inactive)
CCc1ccc(CNC(=O)C2CCN(C(=O)c3ccc(-n4c(C)cc5ccccc54)s3)CC2)cc1 | 81% (inactive)
O=C(O)c1cnc2ccccn2c1=O | 109% (inactive)
O=C(Nc1ccccc1C(=O)OCc1cc(=O)n2c3c(sc2n1)CCCC3)c1ccc(Cl)cc1 | -3% (active)
CCOC(=O)C1CCN(C(=O)c2ccc(C)cc2)CC1 | 93% (inactive)
Cc1cc(C)cc(C(=O)Nc2cc(C(F)(F)F)ccc2N2CCN(c3ccccc3)CC2)c1 | 78% (inactive)
Cc1ccc(-c2nc(S(=O)(=O)c3ccc(F)cc3)c(N3CCN(c4ccccc4)CC3)o2)cc1 | 89% (inactive)
COc1ccc2c(c1)c1c(c(=O)n(-c3ccc(C)cc3)c(=O)n1CC(=O)Nc1cc(C)ccc1C)n2C | 115% (inactive)

Compound | survival
COc1ccc(-c2nc3ccccc3o2)cc1NC(=O)c1cc(Br)ccc1OC | 66% (inactive)
Cc1cc(C)c2nc(N(Cc3cccnc3)C(=O)CCS(=O)(=O)c3ccccc3)sc2c1 | 59% (inactive)
CCCn1c2ccccc2c2cnn(CC(=O)N3CCC(C)CC3)c(=O)c21 | 67% (inactive)
Cc1ccc(OCC(=O)Nc2nnc(SCc3cc(=O)n4cccc(C)c4n3)s2)cc1 | 64% (inactive)
Cc1cc(-n2c(C)nc3ccccc3c2=O)ccc1NC(=O)c1ccc([N+](=O)[O-])cc1 | 82% (inactive)
COc1ccc2cc(CNc3ccccc3)c(=O)n(CC(=O)Nc3ccc(C)cc3C)c2c1 | -2% (active)
O=C(O)c1c(-c2ccccc2)oc2ccc(OCc3ccc(Cl)c(Cl)c3)cc12 | 0% (active)
Cc1cccc(C)c1Nc1c(-c2ccccc2Cl)nc2cnccn12 | 123% (inactive)
COc1ccc(CNC(=O)c2sc3nc4n(c(=O)c3c2C)CCCCC4)cc1 | 86% (inactive)
Cc1ccc(S(=O)(=O)NCC(c2ccc(N(C)C)cc2)N2CCOCC2)cc1 (configuration not stated) | 65% (inactive)
O=C(CCn1c(=O)c2cccn2c2cccnc21)NCc1ccccc1Br | 93% (inactive)
COc1ccc(-c2nc(S(=O)(=O)c3ccc(Cl)cc3)c(N3CCCCCC3)o2)cc1 | 64% (inactive)
COc1ccc(Nc2ncnc3sc4c(c23)CCCC4)cc1 | 73% (inactive)
CC(=O)c1ccc(N2CCN(C(=O)CCn3cnc4onc(-c5ccc(F)cc5)c4c3=O)CC2)cc1 | -6% (active)
COc1ccc2c(c1)CCc1c(C(=O)Nc3c(C)nn(Cc4ccccc4)c3C)noc1-2 | 92% (inactive)
CCC(C)NC(=O)CSc1nc2ccc(C(C)C)cc2cc1C#N (configuration not stated) | 103% (inactive)
Cc1cc(C)cc(NC(=O)c2cc(C)nc3c2c(C)nn3-c2ccccc2)c1 | -6% (active)
CCOc1ccccc1CNC(=O)Cn1ncn2nc(-c3cccs3)cc2c1=O | 93% (inactive)
O=C(O)/C(=C/C(=O)c1ccccc1)Nc1ccccc1 | 100% (inactive)
COc1cc(OC)cc(C(=O)Nc2cc(-c3nc4ccccc4s3)ccc2OC)c1 | 67% (inactive)
CCCC(=O)Nc1ccc2c(C)cc(C)nc2n1 | 99% (inactive)
CCOc1ccc(-c2nc(SCC(=O)Nc3ccc4c(c3)OCO4)c(-c3ccc(F)cc3)[nH]2)cc1 | 98% (inactive)
Cc1ccc(SCc2nc(-c3ccc(C(=O)Nc4cc(C)ccc4C)cc3)oc2C)cc1 | 129% (inactive)

Compound | survival
COC(=O)c1ccc(OC)c(Cn2c(=O)n(-c3ccc(C)cc3)c(=O)c3c2cnn3C)c1 | 76% (inactive)
Cc1ccn2c(Nc3ccccc3C)c(-c3ccncc3)nc2c1 | 80% (inactive)
Cc1ccc(NC(=O)c2c(NC(=O)c3ccccc3)sc3c2CCC3)cc1 | 79% (inactive)
CCN(Cc1ccccc1)S(=O)(=O)c1ccc(F)c(C(=O)Nc2cc(C(F)(F)F)ccc2Cl)c1 | -1% (active)
Cc1ccc(CN2C(=O)CN(C3CCCCCC3)C(=O)C2c2ccc(F)cc2)cc1 (configuration not stated) | 1% (active)
CCOC(=O)CSc1ncnc2sc3c(c12)CCC3 | 100% (inactive)
COc1ccc(CCNC(=O)CCc2c(C)c3cc4c(C)coc4cc3oc2=O)cc1 | 90% (inactive)
COc1ccccc1N1CCN(C(=O)c2ccc(CS(=O)c3ccccc3C)o2)CC1 (configuration not stated) | 75% (inactive)
Cc1cc(C(=O)N2CCN(c3cccc(C)c3C)CC2)c2c(C)nn(-c3ccccc3)c2n1 | 121% (inactive)
Cc1ccc(CNC(=O)CCC(=O)N2Cc3ccccc3Oc3ncccc32)cc1 | 73% (inactive)
COC(=O)C1(c2ccccc2)NC(c2ccc(O)cc2)C2C(=O)N(c3ccc4c(c3)OCCO4)C(=O)C21 (configuration not stated) | 106% (inactive)
Cc1cc2c(cc1S(=O)(=O)N(C)CC(=O)Nc1cccc(C#N)c1)OCC(=O)N2 | -4% (active)
Nc1ccc(S(=O)(=O)N2CCSC2C(=O)O)cc1 (configuration not stated) | 101% (inactive)
CCc1ccc(-c2cn3c(n2)SCC3)cc1 | 111% (inactive)
COc1cccc(Cn2c(CNS(=O)(=O)c3ccc(F)c(Cl)c3)nc3cccnc32)c1 | 159% (inactive)
COc1cccc(C2=CC(c3cc(Br)ccc3F)n3nnnc3N2)c1 (configuration not stated) | -4% (active)
COc1ccc(OC)c(NC(=O)CSC2=Nc3ccccc3C3=NC(CCC(=O)NCc4ccco4)C(=O)N23)c1 (configuration not stated) | 70% (inactive)
COc1cccc(-n2c(SCC(=O)c3ccc(Cl)cc3)nc3c([nH]c4ccccc43)c2=O)c1 | 45% (inactive)
COc1ccc(-c2nc(CSCC(=O)N3CCN(c4cc(Cl)ccc4C)CC3)c(C)o2)cc1 | -1% (active)
CCN(CCCNC(=O)CN1N=C(c2ccccc2)CCC1=O)c1ccccc1 | -6% (active)
O=C(CSc1ncc(-c2ccccc2)[nH]1)Nc1cccc(Br)c1 | 13% (inactive)
COc1ccc(NC(=O)NC(C)c2c(-n3cccc3)sc(C)c2C)cc1OC (configuration not stated) | 76% (inactive)
Cc1ccc(C)c(NC(=O)Nc2cccc(-c3cn4cccnc4n3)c2)c1 | 71% (inactive)

Compound | survival
O=C(CSc1nc2c([nH]c3ccccc32)c(=O)n1-c1ccccc1)c1ccccc1 | 73% (inactive)
CCOC(=O)c1c(NC(=O)CCCOc2ccc(C)cc2)sc2c1CCC(C)C2 (configuration not stated) | 2% (active)
CC(=O)c1cc2c(cc1N/C(=N/S(=O)(=O)c1ccc(C)cc1)c1ccccc1)OCO2 | 88% (inactive)
CCC(=O)N1CCc2cc(S(=O)(=O)NCCC(=O)Nc3cc(C)ccc3OC)ccc21 | 117% (inactive)
COc1ccc(Cl)cc1NC(=O)c1cc2c(s1)-c1ccccc1OC2 | 80% (inactive)
CCOC(=O)c1cnc2c(Cl)cc(Cl)cc2c1Nc1ccccc1OC | 65% (inactive)
COc1cc(C2c3c(-c4c(C)cc(C)cc4O)n[nH]c3C(=O)N2Cc2ccco2)cc(OC)c1OC (configuration not stated) | 98% (inactive)
COc1ccccc1N1CCN(S(=O)(=O)c2ccc(-c3ccno3)cc2OC)CC1 | 82% (inactive)
Cc1ccccc1-c1nc(CN2CCC(C(=O)NCc3ccccc3Cl)CC2)c(C)o1 | 85% (inactive)
COc1ccc(CNC(=O)c2ccc3nc(CCc4ccccc4)oc3c2)c(OC)c1 | 131% (inactive)
COc1ccc(S(=O)(=O)c2cn(C)c3ccc(C)cc3c2=O)cc1 | 82% (inactive)
CCOc1ccc(C(=O)NCc2ccc3c(c2)CCN3C(=O)c2ccc(Cl)cc2)cc1 | 81% (inactive)
COC(=O)c1ccccc1NC(=O)C1=C(C)C(=O)OC12CCC(C)CC2 (configuration not stated) | -6% (active)
Cc1c(C(=O)N2CCC(C)CC2)c(S(=O)(=O)Nc2cccc(C(F)(F)F)c2)c(C)n1C | 78% (inactive)
CCCSc1ncc(Cl)c(C(=O)N(Cc2ccccc2)c2ccc(OC)cc2)n1 | 80% (inactive)
O=C(O)CC1=C(c2cccs2)CCC1=O | 105% (inactive)
O=C1CC(c2nc3ccccc3n2CCCCOc2ccccc2)CN1c1ccccc1Cl (configuration not stated) | 61% (inactive)
COC(=O)c1ccc(NC(=O)C(=O)NCCc2csc3nc(-c4ccccc4F)nn23)cc1 | 60% (inactive)
N#Cc1c(-n2ncnc2-c2cccc(Br)c2)sc2c1CCCCC2 | 45% (inactive)
CCOC(=O)CSc1nc2cc3c(cc2c(=O)n1CCCC(=O)NCCc1ccc(OC)c(OC)c1)OCO3 | -4% (active)
O=C(c1ccc(Cl)cc1)n1nc(-c2ccccc2)nc1NCc1ccco1 | 24% (active)
CCN1C(=O)C(C2SC(=S)N(CC)C2=O)SC1=S (configuration not stated) | 98% (inactive)
Cc1cccc(Cc2c(C)nc3nc(SCC(=O)NCc4ccccc4)nn3c2C)c1 | 71% (inactive)

Reference: PubChem BioAssay AID463173 (ICCB-Longwood Screening Facility, Harvard Medical School, 2010)
